Results taken from PubChem BioAssay (NCI).
This is part of a sample that, as a whole, favours compounds with a hit. Of some 83,000 tested, about 20% had one in any assay.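 Cells were grown in 96-well plates and exposed to the test compound at a single concentration for 48 hours; results are reported as percent growth, with values below 10 considered active.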 Activity calls are given as the source filed them.

Assays:
Assay in all cases: NCI-60 one-dose screen, 48 h (100 = growth as untreated, 0 = no growth, -100 = all killed)
Details in all cases: 10 µM unless noted
[1] = system: NCI-H23 lung
[2] = system: NCI-H226 lung
[3] = system: NCI-H322M lung
[4] = system: HOP-62 NSCLC
[5] = system: NCI-H460 lung
[6] = system: HOP-92 NSCLC
[7] = system: NCI-H522 lung
[8] = system: A549/ATCC NSCLC
[9] = system: 786-0 renal
[10] = system: DU-145 prostate
[11] = system: K-562 leukemia
[12] = system: MALME-3M melanoma
[13] = system: MDA-MB-231 breast
[14] = system: RXF 393 renal
[15] = system: SF-268 CNS
[16] = system: SF-295 CNS
[17] = system: SF-539 CNS
[18] = system: UACC-257 melanoma
[19] = system: M14 melanoma

Measured: growth

CCNCCNc1cc(-c2ccc(C#N)cc2)c(C#N)c2nc3ccccc3n12
inactive: [1] 47.5% | [2] 81.1% | [3] 33.6% | [4] 56.6% | [6] 63.3% | [7] 31.8% | [9] 28% | [10] 33.6% | [11] 23.9% | [12] 51.6% | [15] 35.1% | [18] 57.5%
active: [5] -28.1% | [8] 2.81% | [13] 6.63% | [14] -10.6% | [16] -64.6% | [17] -77.3% | [19] -6.91%

C=C1C(=O)O[C@H]2[C@H]1CC/C(C(=O)NCCCCCCCCNC(=O)/C1=C/CC[C@@]3(C)O[C@H]3[C@H]3OC(=O)C(=C)[C@@H]3CC1)=C\CC[C@@]1(C)O[C@@H]21
active: [6] 4.35% | [7] -64.5%
inactive: [1] 92.3% | [2] 88.7% | [3] 94.9% | [4] 109% | [5] 110% | [8] 82.9% | [9] 85.1% | [10] 84.1% | [11] 18.3% | [12] 16.4% | [13] 74.3% | [14] 43.1% | [15] 91.8% | [16] 110% | [17] 70.1% | [18] 61.8% | [19] 82.8%

COC(=O)CNC(=O)C(=O)c1c(O)c(O)c(C(C)C)c2cc(C)c(-c3c(C)cc4c(C(C)C)c(O)c(O)c(C(=O)C(=O)NCC(=O)OC)c4c3O)c(O)c12
active: [5] 5.29% | [6] -7.96% | [7] -0.907% | [13] -13.6% | [16] 1.96%
inactive: [1] 17.8% | [2] 54.6% | [3] 22.1% | [4] 18.5% | [8] 11% | [9] 33.9% | [10] 24.9% | [11] 14.7% | [12] 46.2% | [14] 53.8% | [15] 26.8% | [17] 18.9% | [18] 52.1% | [19] 36.7%

Cc1ccc(S(=O)(=O)Nc2sccc2-c2nc(-c3ccccc3)no2)cc1
inactive: [1] 87.5% | [2] 87.9% | [3] 82.1% | [4] 77.8% | [5] 92.3% | [6] 88.8% | [7] 81.2% | [8] 90.3% | [9] 94.5% | [10] 105% | [11] 103% | [12] 94.4% | [13] 101% | [14] 96.1% | [15] 92.4% | [16] 99.3% | [17] 95% | [18] 89.3% | [19] 87.1%

O=S(=O)(Nc1ccsc1-c1nc(-c2ccccc2)no1)c1cc(Cl)cc(Cl)c1
inactive: [1] 94.4% | [2] 98.6% | [3] 95.4% | [4] 76.2% | [5] 100% | [6] 83.5% | [7] 77.3% | [8] 90% | [9] 98.5% | [10] 101% | [11] 105% | [12] 99.6% | [13] 102% | [14] 101% | [15] 92.8% | [16] 98.3% | [17] 91.4% | [18] 85.8% | [19] 92.1%

N[C@@H]1CCC[C@H]1NCCCCN1C(=O)c2cccc3cccc(c23)C1=O
active: [17] 7.65%
inactive: [1] 80.4% | [2] 91.9% | [3] 64.4% | [4] 81.9% | [5] 59.8% | [6] 48% | [7] 65.8% | [8] 67.4% | [9] 58% | [10] 59.8% | [11] 60.4% | [12] 116% | [13] 58.2% | [14] 72.8% | [15] 52.6% | [16] 84.4% | [18] 100% | [19] 64%

NC(N)=N/N=C/CO
inactive: [1] 103% | [2] 99% | [3] 99.7% | [4] 105% | [5] 104% | [6] 108% | [7] 106% | [8] 97.9% | [9] 99.9% | [10] 101% | [11] 99.2% | [12] 111% | [13] 111% | [14] 109% | [15] 105% | [16] 103% | [17] 97.5% | [18] 95.9% | [19] 99%

NC(N)=N/N=C/c1ccc(Br)cc1
inactive: [1] 56.4% | [2] 72.1% | [3] 98.6% | [4] 10.2% | [5] 14.3% | [6] 49.3% | [7] 40% | [8] 34.6% | [10] 80% | [12] 45% | [13] 38.1% | [14] 70.8% | [15] 62% | [16] 48.3% | [17] 62.2% | [18] 58.6% | [19] 14.6%
active: [9] -38.3% | [11] 4.4%

O=C(Oc1ccc([N+](=O)[O-])cc1)c1ccc(CBr)cc1
inactive: [1] 98.5% | [2] 106% | [3] 100% | [4] 139% | [5] 100% | [6] 88.5% | [8] 97.9% | [9] 108% | [10] 107% | [11] 86.7% | [12] 97.9% | [13] 84.8% | [14] 114% | [15] 100% | [16] 103% | [17] 97% | [18] 92.6% | [19] 105%
active: [7] -21.2%

O=C1CCC(N2C(=O)c3cccc(NCCCC4CCN(CCNC(=O)c5cc6c(o5)C(=O)c5ccccc5C6=O)CC4)c3C2=O)C(=O)N1 (centres undefined)
active: [1] -59.6% | [2] -69.2% | [3] -98.8% | [4] -52.9% | [5] -71.1% | [7] -51.7% | [8] -41.9% | [9] -26.2% | [10] -94.9% | [11] 2.99% | [12] -99.2% | [13] -25.2% | [14] -52.9% | [15] -32.7% | [16] -95.2% | [17] -99.1% | [18] -85.5% | [19] -83.2%
inactive: [6] 49%

CCc1c(C(=O)N[C@@H]2c3cc(Cl)ccc3CC[C@@H]2O)[nH]c(C)c1C(C)=O
inactive: [1] 100% | [2] 76.5% | [3] 91.2% | [4] 72.1% | [5] 33.6% | [6] 84.1% | [7] 65.9% | [8] 62% | [9] 89.3% | [10] 94.5% | [11] 69.7% | [12] 110% | [13] 84.2% | [14] 92.3% | [15] 73.2% | [16] 64.7% | [17] 67% | [18] 80.2% | [19] 87.4%

CCOc1cc(C2C(Cl)C(=O)N2n2cnnc2)ccc1O (centres undefined)
inactive: [1] 97.2% | [2] 106% | [3] 97% | [4] 74% | [5] 104% | [6] 91.9% | [7] 86.2% | [8] 90.5% | [9] 92.7% | [10] 110% | [11] 104% | [12] 99.5% | [13] 106% | [14] 93.4% | [15] 92.4% | [16] 105% | [17] 101% | [18] 88.9% | [19] 95.4%

O=C(/C=C/C12c3ccccc3C(c3ccccc31)C1C(=O)N(c3ccccc3)C(=O)C12)c1ccccc1 (centres undefined)
active: [1] 5.23% | [2] -27.4% | [5] -41.3% | [6] -6.42% | [9] 3.15% | [10] 5.98% | [12] -38.1% | [13] -3.22% | [14] -72.8% | [16] -3.2% | [17] -3.29%
inactive: [3] 12.9% | [4] 28.7% | [7] 16.7% | [8] 20.5% | [11] 14.5% | [15] 35.9% | [18] 33.6% | [19] 14.7%

Cl.Fc1c[c-]c(-c2ccccn2)c(F)c1.[Pt].c1ccc([PH+](C[PH+](c2ccccc2)c2ccccc2)c2ccccc2)cc1
active: [1] -78.1% | [2] -65.9% | [3] -98.3% | [4] -55.4% | [5] -63.5% | [6] -74.2% | [7] -60.1% | [8] -58.5% | [9] -68.1% | [10] -94.8% | [11] -18.5% | [12] -92.9% | [13] -83.8% | [14] -91.6% | [15] -70% | [16] -87.6% | [17] -86.4% | [18] -48.6% | [19] -87.1%

O=C(/C=C/C12c3ccccc3C(c3ccccc31)C1C(=O)NC(=O)C12)c1ccc(Cl)cc1 (centres undefined)
active: [1] -2% | [2] -22.3% | [3] 2.94% | [4] 6.96% | [5] -43.7% | [6] -15.2% | [9] -9.5% | [10] 8.95% | [11] 8.8% | [12] -37.4% | [13] -24.4% | [14] -75.8% | [16] 4.52% | [17] -34.2% | [19] 8.03%
inactive: [7] 11.4% | [8] 15.4% | [15] 29.9% | [18] 25.3%

Cc1cc(N(CCCNc2ccnc3cc(Cl)ccc23)Cc2ccccn2)nc(N2CCOCC2)n1
inactive: [1] 90.4% | [2] 90.9% | [3] 94.1% | [4] 85.2% | [5] 99.7% | [6] 66.6% | [7] 74.7% | [8] 86.4% | [9] 86% | [10] 113% | [11] 67.8% | [12] 89.8% | [13] 95.2% | [14] 77.3% | [15] 83.3% | [16] 92.9% | [17] 91.4% | [18] 101% | [19] 95.7%
